The inhibition is the drop in the measured response relative to a control, in per cent.

Among all 360,000 compounds or so, about 3,900 (1.1%) were called active. This excerpt belongs to a sample that is enriched for actives. Unmarked numbers belong to inactive results.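 The calls were made as follows: active = mean replicate inhibition score of at least 50 and every replicate individually at or above 50; inconclusive = only one of the two criteria met; inactive = mean below 50 and not all replicates reaching 50.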

The assay can be described thus: inhibitors of HIV-1 Env-driven cell-cell fusion, primary screen, HeLa-JRFL effector, CEM21 target cells, luciferase (AID 651610).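 Also: 0% = plate neutral controls and 100% = maraviroc near 300 nM.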 Conditions: active compounds read high; at 16.7 µM unless noted.
For `CC(C)NC(=O)Nc1ccc2c(c1)C(=O)N([C@@H](C)CO)C[C@H](C)[C@H](CN(C)S(=O)(=O)c1cccs1)O2`, the inhibition is -7.33%.

With `CSc1nnc(NC(=O)c2nc(S(=O)(=O)Cc3ccc(C)cc3)ncc2Cl)s1`, the inhibition is 73.8% [at 12.3 µM] (active).

Take `CNC(=O)c1ccsc1NC(=O)c1ccc(S(=O)(=O)N2CCOCC2)cc1`: the inhibition was -27.2% [at 12.3 µM].

For `COc1ccc(S(=O)(=O)N(C)C[C@H]2OCCCC[C@@H](C)Oc3ccc(NC(=O)c4ccncc4)cc3C(=O)N([C@H](C)CO)C[C@@H]2C)cc1`, the inhibition is 13.6%.

For the compound `CC1CN(Cc2nc3c(c(=O)n(C)c(=O)n3C)n2Cc2cccc(Cl)c2)CC(C)O1` (stereo unspecified), the inhibition is 7.96% [at 12.3 µM].

As to `CC(=O)Nc1ccc(C(=O)/C=C/c2ccc[nH]2)cc1`, the inhibition is 3.48% [at 12.3 µM].

On to `CO[C@@H]1CN(C)C(=O)c2cc(NS(=O)(=O)c3ccc(C)cc3)ccc2OC[C@H](C)N(C(=O)NC(C)C)C[C@@H]1C`, for which the inhibition is 64.3% (active).

Turning to `Cn1c(=O)c2c(nc(NCCNC(=O)c3ccco3)n2Cc2ccccc2F)n(C)c1=O`, the inhibition was 0.989% [at 12.3 µM].

As to `COCCCNC(=O)C[C@H]1C[C@@]2(C(=O)OC)C(=C[C@H](C(C)(C)C)O[C@@H]2C)N(Cc2ccc3c(c2)OCO3)C1=O`, the inhibition was -14% [at 12.3 µM].

Regarding `C[C@H]1CCCCO[C@@H](CN(C)S(=O)(=O)c2ccc(Cl)cc2)[C@@H](C)CN([C@@H](C)CO)C(=O)c2cc(NS(=O)(=O)c3cn(C)cn3)ccc2O1`, the inhibition was 3.67%.

For `C[C@@H]1CN([C@H](C)CO)C(=O)c2cc(NC(=O)Nc3ccc4c(c3)OCO4)ccc2O[C@H]1CN(C)C(=O)Nc1ccccc1`, the inhibition was 7.58%.

Regarding `O=C(CN1C(=O)c2ccccc2S1(=O)=O)N1CCc2ccccc21`, the inhibition is 63.8% [at 12.3 µM] (active).

With `C[C@H]1CCCCO[C@@H](CN(C)Cc2ccc(C(F)(F)F)cc2)[C@@H](C)CN([C@@H](C)CO)C(=O)c2cc(NC(=O)Nc3ccccc3)ccc2O1`, the inhibition was 86.8% (active).

As for `CCOC(=O)c1c(C)[nH]c(C)c1S(=O)(=O)NCCCc1ccco1`, the inhibition is -4.62% [at 12.3 µM].

With `C[C@H](CO)N1C[C@H](C)[C@H](CN(C)S(=O)(=O)c2ccccc2)Oc2c(NC(=O)Nc3ccccc3)cccc2C1=O`, the inhibition is -1.17%.

On to `CCOC(=O)[C@@H]1[C@H]2COc3ccc(Br)cc3[C@H]2N2C(=O)N(c3ccc(C)cc3)C(=O)[C@@]12C`, for which the inhibition is -52.6% [at 12.3 µM].

`COc1ccc(C#Cc2cnc3c(c2)C(=O)N([C@H](C)CO)C[C@@H](C)[C@@H](CN(C)C(=O)CN(C)C)O3)cc1`: the inhibition is -3.11%.

On to `COc1ccc(CCN2C(=O)c3[nH]nc(-c4ccccc4O)c3C2c2ccc(C)cc2)cc1OC` (stereo unspecified), for which the inhibition is 101% [at 12.3 µM] (active).

On to `CCCNC(=O)N1C[C@@H](O)COC[C@@H]2O[C@H](CC(=O)N3CCN(C)CC3)CC[C@H]21`, for which the inhibition is -4.93%.

On to `CC1=C(C(=O)N(C(C)C)C(C)C)CC(CC(=O)NCC2CCCCC2)C(=O)N1Cc1ccccc1` (stereo unspecified), for which the inhibition was 61.4% [at 12.3 µM] (active).

With `C[C@H]1CN([C@@H](C)CO)C(=O)c2cc(NC(=O)NC3CCCCC3)ccc2O[C@@H]1CN(C)S(=O)(=O)c1cccs1`, the inhibition was 7.17%.

With `COc1ccccc1CNC(=O)C1CCN(S(C)(=O)=O)CC1`, the inhibition was -69% [at 12.3 µM].

Consider `O=C(NCc1ccccc1)[C@H]1CCCN1C(=O)[C@@H]1CCCN1C(=O)c1ccc(Cl)cc1Cl`, for which the inhibition is -35.2% [at 12.3 µM].

For the compound `Cc1ccc(Cc2c(-c3ccc(C)cc3)nc3c4ccccc4ccn23)cc1`, the inhibition was 14.4% [at 12.3 µM].

For `CCc1ccc(OCC(=O)NCC(c2ccc(Cl)cc2)N2CCCCC2)cc1` (stereo unspecified), the inhibition was 73.9% [at 12.3 µM] (active).

On to `O=C(C[C@H]1C[C@@H]2c3cc(NS(=O)(=O)c4ccc(F)cc4)ccc3O[C@@H]2[C@H](CO)O1)NCc1cccc(F)c1`, for which the inhibition was 54.4%.

`CCOC(=O)C(C)Oc1cccc2c(=O)n(CC(=O)N3CCc4ccccc43)ccc12` (stereo unspecified): the inhibition was -10.8% [at 12.3 µM].

Regarding `C[C@H](CO)N1C[C@H](C)[C@H](CN(C)C(=O)NC2CCCCC2)Oc2ccc(NC(=O)c3ccncc3)cc2CC1=O`, the inhibition was -6.85%.

With `O=C1C=C(c2cc(C(F)(F)F)cc(C(F)(F)F)c2)C[C@@H](c2ccc3c(c2)OCO3)C1`, the inhibition is 14.8% [at 12.3 µM].

On to `C[C@@H]1CN([C@H](C)CO)C(=O)c2cc(N(C)C)ccc2O[C@@H]1CN(C)S(=O)(=O)c1cn(C)cn1`, for which the inhibition was 4.03%.

Consider `O=C(NC(Nc1nc2ccc([N+](=O)[O-])cc2s1)(C(F)(F)F)C(F)(F)F)c1ccccc1`, for which the inhibition is 81.1% [at 12.3 µM] (active).

Regarding `COc1ccc(-c2nn(C)c(=O)c3ccccc23)cc1NC(=O)COc1ccccc1`, the inhibition is 79.8% [at 12.3 µM] (active).

Turning to `C/C=C/c1ccccc1[C@@H]1[C@@H](C#N)N(c2nc(CC)cs2)[C@@H]1CO`, the inhibition is -1.66%.

As for `O=C(C[C@H]1C[C@H]2c3cc(NC(=O)Nc4ccc(C(F)(F)F)cc4)ccc3O[C@H]2[C@@H](CO)O1)NCCc1ccccc1`, the inhibition was 6.45%.

For the compound `COc1ccc2c3c(n(C)c2c1)[C@@H](CO)N(C(=O)Nc1cccc(F)c1)CC31CCN(Cc2nccs2)CC1`, the inhibition was 23.1%.

On to `Cc1ccc(S(=O)(=O)N(C)CC(=O)N2CCc3ccccc32)cc1`, for which the inhibition was -5.79% [at 12.3 µM].

As to `CN(C(=O)CN1C(=O)/C(=C/c2ccc(Cl)cc2)SC1=S)C1CCS(=O)(=O)C1` (stereo unspecified), the inhibition was 55.1% [at 12.3 µM] (active).

In the case of `C[C@@H]1CN([C@H](C)CO)C(=O)c2cc(C3=CCCC3)cnc2O[C@@H]1CN(C)C(=O)Nc1ccc(F)cc1`, the inhibition was 4.49%.

With `COc1ccccc1-c1cnc2c(c1)C(=O)N([C@@H](C)CO)C[C@H](C)[C@@H](CN(C)C(C)=O)O2`, the inhibition is 0.851%.

For `CSCCC(NS(=O)(=O)c1ccc2c(c1)oc(=O)n2C)C(=O)NCc1ccccc1` (stereo unspecified), the inhibition is -4.2% [at 12.3 µM].

`C[C@H]1CCCCO[C@@H](CN(C)C(=O)Cc2ccccc2)[C@@H](C)CN([C@@H](C)CO)C(=O)c2cc(NC(=O)c3ccccc3)ccc2O1`: the inhibition is -43.3%.

In the case of `C[C@@H]1CCCCO[C@@H](CN(C)S(=O)(=O)c2cn(C)cn2)[C@@H](C)CN([C@H](C)CO)C(=O)c2cc(NC(=O)c3ccncc3)ccc2O1`, the inhibition was 26.2%.

Take `COc1ccc(CCNC(=O)CS(=O)(=O)Cc2nc(-c3ccc(C)cc3)oc2C)cc1OC`: the inhibition is 9.54% [at 12.3 µM].

In the case of `Cc1cccc(Nc2nc(NCCO)nc(N3CCCC3)n2)c1`, the inhibition was -14.8% [at 12.3 µM].

Consider `CCc1ccc(N(CC(=O)NCc2cccnc2)S(=O)(=O)c2ccccc2)cc1`, for which the inhibition is 10.5% [at 12.3 µM].

As to `NC(Cc1ccccc1)c1csc(Nc2cc(Oc3ccccc3)ncn2)n1` (stereo unspecified), the inhibition is -44.1% [at 12.3 µM].
